Shown are actives, neighbours in structure and some others; about 7.4% of the full set was active somewhere.
FLuc counter: counter-screen for miR-21 project: firefly luciferase inhibitors or activators. P08659. purified FLuc, Km substrates, luminescence inhibition. Potency, µM (doses to about 57.5 µM), most hits filed as inhibitors. 360,000 compounds, 6.9% hits; note: nearly all actives have a fitted effect of over 55% in size
Target sequence (P08659 whole entry, looked up): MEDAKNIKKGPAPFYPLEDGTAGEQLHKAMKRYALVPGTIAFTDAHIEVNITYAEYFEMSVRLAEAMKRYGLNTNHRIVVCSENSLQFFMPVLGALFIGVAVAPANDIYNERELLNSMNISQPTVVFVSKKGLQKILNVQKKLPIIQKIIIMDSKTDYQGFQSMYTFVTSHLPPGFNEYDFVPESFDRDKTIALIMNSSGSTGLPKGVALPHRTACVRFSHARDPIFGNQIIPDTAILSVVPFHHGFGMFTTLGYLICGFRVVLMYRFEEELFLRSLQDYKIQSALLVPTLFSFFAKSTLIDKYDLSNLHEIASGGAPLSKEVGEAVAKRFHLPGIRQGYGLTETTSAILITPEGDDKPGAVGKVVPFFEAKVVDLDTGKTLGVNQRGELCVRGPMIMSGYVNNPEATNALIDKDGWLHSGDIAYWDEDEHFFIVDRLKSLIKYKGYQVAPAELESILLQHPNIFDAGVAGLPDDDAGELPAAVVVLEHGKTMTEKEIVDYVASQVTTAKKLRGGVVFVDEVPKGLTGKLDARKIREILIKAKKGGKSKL
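Biochemical qHTS of compounds, final roughly 60 µM downward over six points, against 10 nM purified firefly luciferase using Km concentrations of substrates (10 uM D-luciferin, 10 uM ATP) in Tris acetate pH 7.5 buffer; luminescence output.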
SMN2 splice enh: SMN2 splice variant enhancement; Potency, µM (top dose mostly 46.1 µM), usual class: activators; 210,000 compounds, 2.8% hits; HEK293 SMN2-luciferase splicing reporter, luminescence, 30-36 h; note: nearly all actives have a fitted effect of over 55% in size
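qHTS luciferase splicing reporter: luminescence rises when SMN2 exon 7 is included in transfected HEK293 cells. Compound exposure lasted 30-36 h at 37C, with 4.5 mM final sodium butyrate as control, followed by a ONE-Glo read.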
p53 reactivation: restores transcriptional activity of mutant p53 | H1299 p53-A138V BP100-luciferase reporter, luminescence, 24 h | Potency, µM (highest dose often 92.2 µM), hits mostly activators | 320,000 compounds, 0.063% hits | AID 504706; note: nearly all actives have a fitted effect of over 45% in size
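H1299 (p53-null), stable ts p53-A138V + BP100-Luc; 1000 cells/well, Opti-MEM/10% FBS; cpd 4 pt, 1:5; 24 h, 37 deg C, 5% CO2; detection reagent 10 min RT; luminescence.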
NPC1 promoter act: activates the NPC1 promoter | Huh7 NPC1 promoter luciferase reporter, 24 h | Potency, µM (titrated, usually from 9.22 µM), hits mostly activators | 320,000 compounds, 2.4% hits; note: nearly all actives have a fitted effect of over 60% in size
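NPC1 promoter–luciferase Huh7 cells; 24 h compound; luminescence.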
Rab9 prom act: activates the Rab9 promoter; Huh7 Rab9 promoter-luciferase reporter, luminescence, 24 h; Potency, µM (top dose mostly 9.22 µM), most hits filed as activators; 320,000 compounds, 2.8% hits; AID 485297; note: nearly all actives have a fitted effect of over 60% in size
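Huh7 cells stably carrying Rab9 promoter–luciferase reporter, plated 1500 cells/well, compound added after 2 h and incubated 24 h at 37 °C; luciferase luminescence then read after 10 min with detection reagent.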
ELG1 genotoxic: induces genotoxicity in HEK293T cells with luciferase-tagged ELG1. 330,000 compounds, 1.3% hits. HEK293T ELG1-luciferase reporter, luminescence, 16 h. Potency, µM (series often up to 46 µM), most hits filed as activators; note: nearly all actives have a fitted effect of over 60% in size
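HEK293T cells expressing luciferase-tagged ELG1 were treated with compound or DMSO for 16 hr at 37°C. Luciferase activity was then read after 30 min with ONE-Glo at room temperature; rising signal flags genetic stress.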
Of the large screens only hits and unclear results are named; the others gave an inactive call. Calls come from the whole dose curve; as a rule, active = well fitted curve in the direction sought with a large enough effect; inconclusive = small, poorly fitted or top-dose-only effect, or another doubt; inactive = no such curve, though single readings can be large; an effect the other way counts as inactive or inconclusive.

COC(=O)c1ccc2nc(NC(=O)C3CCCCC3)sc2c1	FLuc counter inconclusive, NPC1 promoter act 0.891µM, Rab9 prom act 0.316µM, ELG1 genotoxic inconclusive (no result: SMN2 splice enh)
CC1=C(C(=O)Nc2ccc(C)cc2C)C(c2ccccc2)n2ncc(C(=O)Nc3ccccc3)c2N1 (stereo not given)	none (no result: p53 reactivation, NPC1 promoter act, Rab9 prom act, ELG1 genotoxic)
Cn1cccc1-c1nc2ccc(NC(=O)c3ccco3)cc2[nH]1	FLuc counter 17µM
Cc1ccc(/C(N)=N/OC(=O)N2CCOCC2)cc1	FLuc counter inconclusive
CN(C(=O)CSc1nnc(Nc2ccccc2)s1)c1c(N)n(Cc2ccccc2)c(=O)[nH]c1=O	none (no result: SMN2 splice enh)
O=C(COc1ccc2c(c1)OCO2)Nc1ccc(Cl)cn1	FLuc counter 13.5µM, p53 reactivation inconclusive, NPC1 promoter act 2µM, Rab9 prom act 3.55µM, ELG1 genotoxic inconclusive (no result: SMN2 splice enh)
O=C(CSC1=NCCS1)Nc1ccc(S(=O)(=O)NC2CCCCC2)cc1	none
Cc1c(-c2nc(N)nc(Nc3ccc(F)cc3)n2)oc2ccccc12	FLuc counter inconclusive, SMN2 splice enh 15.8µM, p53 reactivation inconclusive, NPC1 promoter act 2.24µM, Rab9 prom act 1.78µM, ELG1 genotoxic 2.31µM
C/C(=N\Nc1ccccn1)c1ccc(C#N)cc1	FLuc counter inconclusive
c1nc(NC2CCNCC2)c2cc(-c3ccc4c(c3)OCO4)ccc2n1	none (no result: FLuc counter, p53 reactivation, NPC1 promoter act, Rab9 prom act, ELG1 genotoxic)
CCc1nnc(NC(=O)c2ccc3c(=O)n4c(nc3c2)CCCCC4)s1	FLuc counter 26.9µM (no result: SMN2 splice enh)
O=c1ccn(C2OC(COP(=O)(O)OP(=O)(O)OP(=O)(O)O)C(O)C2O)c(=O)[nH]1 (stereo not given)	none (no result: FLuc counter, p53 reactivation, NPC1 promoter act, Rab9 prom act, ELG1 genotoxic)
Cn1nnc2cc(C(=O)Nc3ccc(Cl)cc3)ccc21	NPC1 promoter act inconclusive, Rab9 prom act 3.5µM, ELG1 genotoxic inconclusive
O=C(Nc1ccc(F)cc1)C1COc2ccccc2O1 (stereo not given)	FLuc counter inconclusive, p53 reactivation inconclusive (no result: SMN2 splice enh)
Cc1cc(N2CCCCC2)n2ncc(-c3ccc(Cl)cc3)c2n1	FLuc counter 2.4µM, NPC1 promoter act 4µM, Rab9 prom act 2.8µM, ELG1 genotoxic 2.1µM
O=C(Nc1ccc2c(c1)CCC2)c1c(F)cccc1Cl	FLuc counter 9.53µM, SMN2 splice enh 14.1µM, NPC1 promoter act 1.58µM, Rab9 prom act 1.26µM, ELG1 genotoxic 9.2µM
O=C(NC(=O)c1ccccc1)Nc1ccccn1	FLuc counter 0.27µM, Rab9 prom act 1.3µM, ELG1 genotoxic inconclusive (no result: SMN2 splice enh)
CCOc1cc(-c2nccc3cc(OC)c(OC)cc23)cc(OCC)c1OCC	none (no result: SMN2 splice enh)
Cc1ccc(S(=O)(=O)N/N=C/c2cc([N+](=O)[O-])ccc2O)cc1[N+](=O)[O-]	FLuc counter 13.5µM
N#CCCNS(=O)(=O)c1ccc(C(=O)OCC2CCCCC2)cc1	none (no result: SMN2 splice enh)
CC(C)C(=O)NCC(c1ccc2c(c1)OCO2)N1CCN(c2ccccc2)CC1 (stereo not given)	none (no result: SMN2 splice enh, p53 reactivation, NPC1 promoter act, Rab9 prom act, ELG1 genotoxic)
C/C(=N\Nc1cccc2cccnc12)c1ccccn1	FLuc counter 0.338µM, SMN2 splice enh 2µM, p53 reactivation inconclusive, NPC1 promoter act 3.16µM, Rab9 prom act 0.794µM, ELG1 genotoxic inconclusive
CC(/C=N/NC(=O)Cc1cccs1)=C\c1ccccc1	FLuc counter 2.7µM, p53 reactivation inconclusive, NPC1 promoter act inconclusive, Rab9 prom act 3.5µM, ELG1 genotoxic inconclusive (no result: SMN2 splice enh)
O=C(NC1CCCCC1)c1cc(-c2cccs2)on1	FLuc counter inconclusive, p53 reactivation inconclusive, NPC1 promoter act 3.2µM, Rab9 prom act 2µM, ELG1 genotoxic inconclusive (no result: SMN2 splice enh)
Cc1cccc(/C(N)=N/OC(=O)CCCc2ccccc2)c1	FLuc counter 9.5µM, p53 reactivation inconclusive, ELG1 genotoxic inconclusive (no result: SMN2 splice enh)
CCN(CC)c1ccc(C=Nc2cc(C)cc(C)c2)c(O)c1	FLuc counter inconclusive
C=CCn1c(C)cc(C(=O)CSc2ccc(NC(C)=O)cc2)c1C	FLuc counter 16.9µM, NPC1 promoter act 0.501µM, Rab9 prom act 0.316µM, ELG1 genotoxic inconclusive
N#C/C(=C\c1c[nH]c2ccccc12)C(=O)NC1CC1	FLuc counter 7.6µM, NPC1 promoter act 3.5µM, Rab9 prom act inconclusive, ELG1 genotoxic inconclusive (no result: SMN2 splice enh)
COc1ccc(-c2cn(CC3CCCCC3)nn2)cc1	FLuc counter inconclusive, NPC1 promoter act 4µM, Rab9 prom act 2.8µM, ELG1 genotoxic inconclusive (no result: SMN2 splice enh, p53 reactivation)
O=C(COC(=O)c1ccccc1Br)NC1CCCCCCC1	p53 reactivation inconclusive (no result: FLuc counter, SMN2 splice enh, NPC1 promoter act, Rab9 prom act)
O=C(/C=C/c1ccc2c(c1)OCO2)Nc1ccc(Cl)cn1	FLuc counter 1.9µM, SMN2 splice enh 10µM, NPC1 promoter act 1.12µM, Rab9 prom act 0.562µM, ELG1 genotoxic 2.06µM
Cc1ccccc1OCCn1c(CCNC(=O)C2CCCCC2)nc2ccccc21	none (no result: p53 reactivation, NPC1 promoter act, Rab9 prom act, ELG1 genotoxic)
CC(/C=N/NC(=O)c1cccs1)=C\c1ccccc1	FLuc counter 2.1µM, SMN2 splice enh 4µM, p53 reactivation inconclusive, NPC1 promoter act 1µM, Rab9 prom act 0.79µM
CCc1c(C)nc2[nH]nc(-c3ccccc3)n2c1=O	FLuc counter 21µM, p53 reactivation inconclusive, ELG1 genotoxic inconclusive (no result: SMN2 splice enh)
Cc1ccc2nc(-c3ccc(SCC(=O)Nc4nc(C)cs4)nc3)[nH]c2c1	FLuc counter 0.54µM, SMN2 splice enh 6.3µM, p53 reactivation inconclusive, NPC1 promoter act 3.5µM, Rab9 prom act 2.8µM, ELG1 genotoxic inconclusive
CC(C)[C@H](NC(=O)CNC(=O)OC(C)(C)C)C(=O)N[C@H](C=O)C(C)C	none (no result: FLuc counter, p53 reactivation, NPC1 promoter act, Rab9 prom act, ELG1 genotoxic)
Cc1nc2cc(NC(=O)c3ccc(Cl)cc3)ccc2n1C	FLuc counter 4.3µM, NPC1 promoter act 0.28µM, Rab9 prom act 0.28µM, ELG1 genotoxic 1µM (no result: SMN2 splice enh, p53 reactivation)
CCn1c(C)nc2cc(C(=O)NNC(=O)Nc3ccc(Cl)cc3)ccc21	NPC1 promoter act inconclusive, Rab9 prom act 1.4µM
O=C(CN1CCOCC1)NCCNC(=O)CN1CCOCC1	SMN2 splice enh 12.6µM
O=C1OCc2cc(NC(=O)C3COc4ccccc4O3)ccc21 (stereo not given)	none
Nc1cnc(Nc2ccc(Br)cc2)nc1N	FLuc counter 15µM, Rab9 prom act inconclusive, ELG1 genotoxic inconclusive (no result: SMN2 splice enh)
Cc1cc2nc(-c3ccc[nH]c3=O)n(Cc3cccc(F)c3)c2cc1C	FLuc counter inconclusive (no result: SMN2 splice enh)
CCCCC1CCC(C(=O)N(C)CC(=O)Nc2cccc(F)c2)CC1 (stereo not given)	none (no result: SMN2 splice enh)

Bioassay records (PubChem BioAssay)
